Pf growth 96h = P. falciparum growth inhibition at 96 hours; AID 504834; P. falciparum luciferase reporter growth, 96 h; 320,000 tested, 6.9% active; Potency, µM (top dose mostly 28.7 µM), for inactives: top-dose activity change, negative = inhibition, hits mostly inhibitors
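P. falciparum expressing integrated firefly luciferase grown in erythrocytes (2% hematocrit, 0.05% parasitemia final) with compounds for 96 hours at 37 C, 5% CO2. Growth inhibition read as loss of luminescence after adding luciferase detection reagent.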
AMA1-RON2 inh = inhibitors of Plasmodium falciparum AMA1-RON2 interaction | 360,000 tested, 0.2% active | Potency, µM (doses to about 58.2 µM), inactives show top-dose activity change, negative = inhibition, most hits filed as inhibitors | AlphaScreen AMA1-biotinylated RON2 peptide binding | AID 720542;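 also: 0% = vehicle wells and -100% = peptide control; nearly all actives have a fitted effect of over 45% in size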
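AMA1 (3D7) with his tag at 25 nM final met compounds first, then biotinylated RON2 peptide at 25 nM; detection used donor plus acceptor beads, 10 µg/mL apiece, read by AlphaScreen after 30 min at room temperature.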
Vaccinia mCherry = inhibitors of vaccinia virus infection (mCherry reporter signal); Vaccinia virus mCherry reporter infection, fluorescence; Potency, µM (titrated, usually from 36.5 µM), for the others: top-dose activity change, negative = inhibition, most hits filed as inhibitors; 310,000 tested, 0.63% active; calls by dose curve; tested in A549 cells; also: nearly all actives have a fitted effect of over 35% in size
Vaccinia Venus = vaccinia inhibition (Venus reporter) | Vaccinia virus Venus reporter expression, fluorescence | Potency, µM (titrated, usually from 36.5 µM), for inactives: top-dose activity change, negative = inhibition, usual class: inhibitors | 330,000 tested, 0.46% active | AID 720580; calls by dose curve; tested in A549 cells; also: nearly all actives have a fitted effect of over 30% in size
Pf growth 48h = P. falciparum growth inhibition at 48 hours (one generation) | P. falciparum luciferase growth in erythrocytes, 48 h | Potency, µM (highest dose often 28.7 µM), for inactives: at the highest dose activity change, negative = inhibition, most hits filed as inhibitors | 310,000 tested, 5.9% active | AID 504832
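Luciferase-expressing parasites in RBCs, 2% Hct / 0.1% parasitemia final; RPMI 1640 + 0.5% Albumax; 37 C, 5% CO2, one generation; luminescence read-out, lower signal = inhibition.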
* hit, by the source's call; i = inactive; ? = inconclusive; · = no result given; + = active, no number; [ ] = remark or other dose. Rows were chosen to be rich in hits. Some 8.7% of all compounds tested hit in one or more screens of this group. Unless noted, calls follow the shape of the dose curve; as a rule, active = well fitted curve in the direction sought with a large enough effect; inconclusive = small, poorly fitted or top-dose-only effect, or another doubt; inactive = no such curve, though single readings can be large; an effect the other way counts as inactive or inconclusive. Unless noted, % is scaled to controls: 0 for no effect and ±100 for the full control effect; potency is read from the fitted curve at half-maximal effect.

SMILES	Pf growth 96h	AMA1-RON2 inh	Vaccinia mCherry	Vaccinia Venus	Pf growth 48h
CCNc1nc(NCC)nc(N/N=C/c2ccc([N+](=O)[O-])o2)n1	4.15µM*	5.3%	?	?	·
CN(c1ccccc1)c1ncnc2c1ncn2C	·	11.2%	-17.1%	-9.9%	·
Cc1cc(C=C2C(=O)c3ccccc3C2=O)c(C)n1C	4.65µM*	7.8%	-19.4%	-3.5%	-18.3%
O=C(N/N=C/c1ccccc1O)c1ccncc1	11.7µM*	-2.2%	-2.4%	-18.9%	9.28µM*
Cc1cccn2c(=O)c3c(nc12)N1CCCCC1C1(C3)C(=O)N(C)C(=O)N(C)C1=O (stereo unspecified)	2.94µM*	-6.5%	i	16.5%	?
Cc1cc(N=Nc2ccc(Cl)cc2)cc(CN2CCCC2)c1O	0.294µM*	?	·	·	0.233µM*
CCOCCOC(=O)c1ccc(NC(=O)/C=C/c2ccc(OC)c(OC)c2)cc1	·	·	-18.0%	-6.3%	·
CCOc1ccc(NC(=O)C2Cc3ccccc3CN2S(=O)(=O)CC)cc1 (stereo unspecified)	?	0.9%	·	·	?
CCCCCn1c(N)c(-c2nc3ccccc3s2)c2c([N+](=O)[O-])nn(C)c(=O)c21	5.22µM*	8.4%	·	·	?
COc1ccc(CCNC(=O)Cn2cccc2C(=O)c2ccccc2C)cc1OC	9.28µM*	-5.1%	-28.9%	-21.8%	-27.4%
CCS(=O)(=O)N1CC(=O)N(c2cccc(C)c2C)C(C)(C(=O)NC2CCCCCC2)C1 (stereo unspecified)	·	·	-5.9%	-3.7%	·
Cc1cc2c(cc1C)C(c1cccc([N+](=O)[O-])c1)CC(=O)N2 (stereo unspecified)	6.2%	-3.0%	0.355µM*	1µM*	-26.8%
O=C(Nc1ccc(F)cc1)Nc1cc(OCC(F)(F)F)cc(OCC(F)(F)F)c1	?	9.8%	10µM*	?	?
O=C(N[C@H]1CCC(=O)N([C@H](CSc2ccc(Br)cc2)Cc2ccccc2)CC1)OCc1ccccc1	·	-1.0%	?	?	·
O=C(NC(c1ccccc1)c1ccc2ccccc2n1)C1CCN(CCOc2ccc(Cl)cc2)CC1 (stereo unspecified)	·	33.4%	?	10µM*	·
c1ccc(N2CCN(c3ncnc4[nH]ncc34)CC2)cc1	·	·	-0.1%[7.34 µM]	2.5%[7.34 µM]	·
CCc1cccc(NC(=O)Cn2c3[n+](c4ccc(C(F)(F)F)cc42)CCCCC3)c1	1.04µM*	-8.5%	i	-4.6%	4.65µM*
COc1cc(NC(=O)c2cnc(N)o2)cc(C(=O)Nc2cccc(C(F)(F)F)c2)c1	13.1µM*	-12.2%	-26.0%	?	10.4µM*
Cc1ccc2c(c1)c(=O)c(S(=O)(=O)c1ccc(F)cc1)cn2CC(=O)Nc1ccc2c(c1)OCO2	·	·	-2.7%	-7.3%	·
Cc1ccc(C)c(NC(=O)N2CCC(N3CCN(Cc4ccc(F)cc4)C(=O)C3=O)CC2)c1	·	·	-12.1%	-0.8%	·
Cc1cc(C)n(-c2nc3cc(Cl)ccc3nc2N2CCN(c3cccc(C)c3C)CC2)n1	·	·	i	-16.5%	·
COC(=O)c1ccc2c(=O)n(Cc3ccco3)c(SCC(=O)Nc3cc(C)on3)nc2c1	-5.5%	-6.0%	·	·	4.65µM*
O=C(CNC(=S)N(Cc1ccccc1Cl)C1CCCC1)NCCN1CCOCC1	37.7%	7.7%	-1.5%	4.2%	10.4µM*
CN(CCC1CCOCC1)C(=O)C1CCC(=O)N(CCc2ccc(Cl)cc2)C1 (stereo unspecified)	43.8%	-1.7%	·	·	4.5%
Cc1ccc2c(c1)-c1c(ssc1=S)C(C)(C)N2C(=O)c1ccco1	-5.6%	-12.2%	-14.2%	-29.2%	0.928µM*
SMILES	Pf growth 96h	AMA1-RON2 inh	Vaccinia mCherry	Vaccinia Venus	Pf growth 48h
Cc1ccc(C)c(OCCn2cc(/C=C(\C#N)C(=O)NCC3CCCO3)c3ccccc32)c1 (stereo unspecified)	1.65µM*	-15.3%	·	·	2.62µM*
C=CCN=c1scc(-c2ccco2)n1/N=C/c1ccc(O)c(O)c1O	?	-0.5%	-22.2%	-9.4%	?
CCOC(=O)C1=C(Cc2ccc(C)cc2)C(=O)c2ccccc2C1=O	2.33µM*	·	·	·	·
Cc1ccc2c(=O)cc(C(=O)Nc3c(C(=O)c4ccc(F)cc4)oc4ccccc34)oc2c1C	·	·	-5.7%	-0.4%	·
CCc1ccccc1NC(=O)Cc1c(C(=O)O)[nH]c2ccc(Cl)cc12	·	·	-3.1%	-6.1%	·
Cc1cc(C)c(NC(=O)Cn2c(=O)n(CCC(=O)NCc3ccccc3Cl)c(=O)c3sccc32)c(C)c1	·	·	4.7%	17.1%	·
Cc1sc2ncn(CC(=O)Nc3cccc(C(F)(F)F)c3)c(=O)c2c1S(=O)(=O)N1CCC(C)CC1	·	·	-28.5%	?	·
COc1cc2c(cc1OC)C13CCN4CC5=CCOC6CC(=O)N2C1C6C5CC43 (stereo not drawn) (tested in a mixture with another compound)	?	6.5%	-5.0%	+	?
C/C(=N\NC(=O)c1nnn(-c2nonc2N)c1-c1ccc2c(c1)OCO2)c1ccc(F)cc1	4.65µM*	-1.2%	-15.4%	-6.4%	?
COc1ccc(NC(=O)CN(C)C(=O)/C=C/c2cn(-c3ccccc3)nc2-c2ccc(C)cc2)cc1	13.1µM*	-10.2%	-19.4%	-28.9%	9.28µM*
CC(=O)N1c2ccc(S(=O)(=O)Nc3ccc(Cl)cc3C)cc2CC1C (stereo unspecified)	·	·	-20.6%	-25.9%	·
CCOC(=O)[C@H]1[C@H]2COc3cc(OC)ccc3[C@@H]2N2C(=O)c3cc(C)ccc3NC(=O)[C@@]12C	2.33µM*	-4.1%	1.8%	-17.0%	4.65µM*
CC(=O)c1ccc2c(c1)N(C)c1ccccc1S2	9.8%	236.3%	-12.2%	-15.8%	22.7%
Cc1cc(O)c(-c2cc(C(=O)Nc3cccnc3)[nH]n2)cc1C	2.08µM*	87.5%	·	·	2.62µM*
CC(=O)c1cccc(NC(=O)Cn2c(=O)oc3cc(S(=O)(=O)NCc4ccccc4)ccc32)c1	·	·	-13.3%	0.8%	·
COc1ccc(OCCOc2ccc(S(=O)(=O)N3CCCC3)cc2C(N)=O)cc1	3.7µM*	5.5%[11.6 µM]	-23.3%	-19.5%	-8.3%
CCOC(=O)Cc1csc(NC(=O)C(C)c2ccc([N+](=O)[O-])cc2)n1 (stereo unspecified)	22.7%	-14.2%	-7.7%	-8.7%	9.28µM*
COc1ccc(CNC(=O)C2CCCN2c2nc(C)c3ccccc3n2)cc1 (stereo unspecified)	·	·	-10.4%	-1.0%	·
CCN(CC)C(=O)c1ccc(NC(=O)c2cn(-c3ccccc3)nc2-c2ccc(OC)cc2)cc1	7.38µM*	-2.0%	-24.7%	-26.3%	?
C=CCn1c(C)c(/C=C/c2cc[n+](C)cc2)c2ccccc21	3.8%	-9.5%	-6.8%	161.2%	0.738µM*
CC1=CC(C)(C)[N+](C)=CN1c1ccccc1	8.28µM*	4.3%	-7.2%	-6.8%	?
COc1ccc(S(=O)(=O)NCc2cccn2Cc2cc(C)ccc2C)cc1OC	·	·	-7.8%	6.3%	·
CC(=O)c1ccc(NC(=O)c2ncn(-c3ccccc3)n2)cc1	·	·	-13.9%	-3.8%	·
CC(C)CC(=O)Nc1nnc(S(=O)(=O)N(C)Cc2ccc(Cl)cc2)s1	·	·	-10.4%	-6.9%	·

Source: PubChem
